Results as given in PubChem BioAssay (NCI).
This is part of a sample that, as a whole, favours compounds with a hit. Of some 79,000 tested, about 15% had one in any assay. Unmarked numbers belong to inactive results. Calls of active or inactive are those of the source. Cut-off read from the data, not from the text of the source: active = growth inhibition above about 70%; inactive = the rest.

What was measured:
[1] = NCI Yeast Anticancer Drug Screen. Data for the rad50 strain (AID 155);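 note: 0% = growth of vehicle-only cultures of the same strain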; conditions: S. cerevisiae rad50 strain growth inhibition, stronger effect = higher value
Summary of the method: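 Inhibition values express reduced yeast growth in compound-treated cultures relative to vehicle-treated controls.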

[2] = NCI Yeast Anticancer Drug Screen. Data for the mec2-1 strain (AID 157); conditions: S. cerevisiae mec2-1 strain, stronger effect = higher value
Summary of the method: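 Using mec2-1 yeast: add compound, measure growth, express inhibition versus vehicle-treated cultures.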

[3] = NCI Yeast Anticancer Drug Screen. Data for the sgs1 mgt1 strain (AID 161);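 note: 0% = growth of cultures given vehicle only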; conditions: S. cerevisiae sgs1 mgt1 strain, stronger effect = higher value
Summary of the method: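 Percent growth inhibition was derived by comparing compound-exposed mutant yeast with vehicle-exposed cultures. The strain carries alterations in DNA damage repair.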

[4] = NCI Yeast Anticancer Drug Screen. Data for the cln2 rad14 strain (AID 165);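 note: 0% = growth equal to vehicle treated cultures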; conditions: S. cerevisiae cln2 rad14 strain, stronger effect = higher value
Summary of the method: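 Yeast strain cln2 rad14, bearing defects in cell cycle control and DNA repair, serves as the test system; values reflect growth inhibition compared with vehicle.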

[5] = NCI Yeast Anticancer Drug Screen. Data for the bub3 strain (AID 167); conditions: S. cerevisiae bub3 mutant strain, stronger effect = higher value
Summary of the method: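 Steps: expose the mutant yeast strain to compound; grow alongside vehicle-treated cultures; measure growth; express inhibition against the vehicle cultures.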

[6] = NCI Yeast Anticancer Drug Screen. Data for the mlh1 rad18 strain (AID 175); conditions: S. cerevisiae mlh1 rad18 strain growth inhibition, stronger effect = higher value
Summary of the method: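 Steps: expose repair-defective yeast to compound; measure growth; express inhibition against vehicle-treated controls.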

[7] = at 5.0 µM (retest, dose inferred, filed as 0.5)
[8] = at 50.0 µM (retest, dose inferred, filed as 5.0)

Structure (SMILES)	growth inhibition [1, 7]	growth inhibition [1, 8]	growth inhibition ([1]; at 50.0 µM)	growth inhibition [2, 7]	growth inhibition [2, 8]	growth inhibition ([2]; at 50.0 µM)	growth inhibition [3, 7]	growth inhibition [3, 8]	growth inhibition ([3]; at 50.0 µM)	growth inhibition [4, 7]	growth inhibition [4, 8]	growth inhibition ([4]; at 50.0 µM)	growth inhibition [5, 7]	growth inhibition [5, 8]	growth inhibition ([5]; at 50.0 µM)	growth inhibition [6, 7]	growth inhibition [6, 8]	growth inhibition ([6]; at 50.0 µM)
CCC(=O)C(=O)CC1CC(c2ccco2)=Nc2ccccc2S1 (stereo not given)	9%	97% (active)	-0.45%	13%	98% (active)	5.65%	28%	94% (active)	22.6%	6%	97% (active)	-24.4%	14%	96% (active)	6.35%	14%	98% (active)	18.5%
CCCCCNc1ccc2c(cc1=O)C(NC(C)=O)CCc1cc(OC)c(OC)c(OC)c1-2 (stereo not given)	16%	89% (active)	13.4%	10%	97% (active)	19.8%	11%	98% (active)	18.2%	16%	93% (active)	71.7% (active)	21%	97% (active)	45.2%	19%	95% (active)	24.9%
Cn1c(=O)c2c(nnc(-c3ccccc3)[n+]2[O-])n(C)c1=O	-3%	46%	99.5% (active)	-1%	97% (active)	99.7% (active)	1%	90% (active)	99.7% (active)	2%	43%	99% (active)	-3%	60%	99.6% (active)	-6%	95% (active)	99.6% (active)
Cc1c(N)nc(C2CC(=O)N2CC(N)C(N)=O)nc1C(=O)NC(C(=O)NC(C)C(O)C(C)C(=O)NC(C(=O)NCCc1nc(-c2nc(C(=O)NCCCNC3CCCC3)cs2)cs1)C(C)O)C(OC1OC(CO)C(O)C(O)C1OC1OC(CO)C(O)C(OC(N)=O)C1O)c1cnc[nH]1 (stereo not given)	98% (active)	99% (active)	92.2% (active)	97% (active)	99% (active)	93.3% (active)	96% (active)	98% (active)	93.5% (active)	93% (active)	97% (active)	88.3% (active)	97% (active)	98% (active)	93.5% (active)	98% (active)	99% (active)	92% (active)
CCc1cccc(C)c1NC(=O)C(=O)C(C#N)c1ccc(C)cc1 (stereo not given)	-3%	27%	28.5%	0%	5%	13.2%	-25%	-1%	17.9%	8%	18%	13.7%	-4%	39%	16.1%	13%	24%	23.9%
Cc1ccc(C(=O)/C(Cl)=N/O)cc1	32%	99% (active)	98.8% (active)	10%	100% (active)	99.1% (active)	13%	100% (active)	97.8% (active)	0%	99% (active)	78.7% (active)	3%	99% (active)	98.8% (active)	27%	99% (active)	98.5% (active)
CCCC(=O)Oc1ccc(OCc2ccccc2)cc1	-1%	55%	-23.8%	-1%	55%	-15.1%	0%	55%	1.6%	-3%	-15%	-41.8%	23%	77% (active)	75.2% (active)	0%	42%	-10.9%
COc1cc(C(c2cc3c(cc2OC(C)=O)OCO3)C(C(C)=O)C(C)=O)cc(OC)c1OC(C)=O (stereo not given)	7%	18%	3.7%	-4%	18%	5%	-5%	0%	-18.9%	-1%	1%	-16.4%	8%	13%	8.75%	3%	11%	-4.2%
O=c1cccccc1O.O=c1cccccc1O.O=c1cccccc1O.[Ru]	29%	64%	87.5% (active)	32%	90% (active)	96.2% (active)	49%	81% (active)	91.5% (active)	11%	36%	26.4%	-11%	-9%	15.8%	55%	81% (active)	95.1% (active)
O=C(Nc1ccccc1O)/C(Cl)=C/Cl	-153%	95% (active)	98.2% (active)	-47%	97% (active)	97.8% (active)	-57%	96% (active)	78.8% (active)	-67%	95% (active)	93.5% (active)	-63%	96% (active)	94.8% (active)	-134%	96% (active)	99.3% (active)
